Test results from PubChem BioAssay (NCI).
Compounds without any hit were thinned out: in the full panel of roughly 83,000, 20% have a hit.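 Treatment: one concentration, 48 hours, 96-well format. Scoring: percent growth, with anything below 10 considered active.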 Active and inactive are the calls of the source.

Test system: UACC-257 melanoma
Assay: NCI-60 one-dose screen, 48 h (100 = growth as untreated, 0 = no growth, -100 = all killed)
Settings: 10 µM

SMILES	growth
O=C(NO)c1ccc(Cn2ccc3c(Nc4ccccc4)ncnc32)cc1	26.5% (inactive)
N#Cc1ccc(-c2nn(-c3ccc(C(=O)O)cc3)cc2CNc2cccc(Br)c2)cc1	65.7% (inactive)
O=C(c1ccc(Cl)cc1)C1[C@H](c2ccccc2Br)[C@@H](c2ccccc2)NC12C(=O)Nc1ccccc12 (some centres not stated)	33.8% (inactive)
CC1(C)CC[C@]2(C(=O)Nc3ccccc3)CC[C@]3(C)C(=CC[C@@H]4[C@@]5(C)CC[C@H](N)C(C)(C)[C@@H]5CC[C@]43C)[C@H]2C1	103% (inactive)
CC(=C(c1ccc(OCCCN(C)C)cc1)c1ccc(OCCCN(C)C)cc1)c1ccccc1	-88% (active)
Cc1ccc(/C=C/C(=O)c2ccc(S(=O)(=O)NCCNc3nc(Nc4ccc(F)cc4)nc(N(C)C)n3)cc2)cc1	61.2% (inactive)
COc1ccc(C(=O)Nc2sc3c(c2C#N)CCC(=O)C3)cc1C(F)(F)F	-15.8% (active)
COc1ccc2nc(Cl)c(-c3cc(-c4ccccc4)nc(=S)[nH]3)cc2c1	38.2% (inactive)
Cc1ccc(-c2cc(C(=O)N=Nc3c(O)[nH]c4ccccc34)c3ccccc3n2)cc1	81% (inactive)
C#Cc1ccc(S(=O)(=O)Nc2cccc(-c3csc(NC(C)=O)n3)c2)cc1	80% (inactive)
CC(C)C1=C[C@@]23CC[C@@H]4[C@](C)(CCC[C@]4(C)C(=O)NCc4ccccc4)[C@H]2C[C@@H]1[C@H]1C(=O)CCC(=O)[C@H]13	77.6% (inactive)
COc1ccc(C(=O)NC(=S)N2CCN(c3ncnc4c3cnn4-c3ccccc3)CC2)cc1	54.4% (inactive)
C[C@H]1[C@H](C)CC[C@]2(COC(=O)CCC(=O)NCC#CCN3CCNCC3)CC[C@]3(C)C(=CC[C@@H]4[C@@]5(C)CCCNC(C)(C)[C@@H]5CC[C@]43C)[C@H]12	26.3% (inactive)
CC[C@@]1(O)C(=O)OCc2c1cc1n(c2=O)Cc2c-1nc1cc(F)c(C)c3c1c2[C@@H](N)CC3	-59.6% (active)
Cc1cccc2cc(-c3cc(-c4ccccc4)nc(=S)[nH]3)c(Cl)nc12	77.8% (inactive)
Cc1ccc(CNC(=O)Cc2ccc3c(c2)CN(C2CCC(=O)NC2=O)C3=O)cc1 (configuration not stated)	70.5% (inactive)
CONC[C@]1(C)C=C2C(=O)[C@](C)(O)C3(CC3)C(C)=C2[C@H]1O	-27.2% (active)
CC1(C)CC[C@]2(C(=O)N3CCOCC3)CC[C@]3(C)C(=CC[C@@H]4[C@@]5(C)CC[C@H](NCO)C(C)(C)[C@@H]5CC[C@]43C)[C@H]2C1	-93.9% (active)
NS(=O)(=O)c1ccc(N=Nc2c(O)n(CC(=O)Nc3ccccc3Br)c3ccccc23)cc1	50% (inactive)

SMILES	growth
CNC(=O)c1cccc(N2CCc3c2ccc(NC(=O)Nc2ccc(N4CCN(C)CC4)c(C(F)(F)F)c2)c3F)c1	-35% (active)
O=C(NCCCCC(c1ccc(F)cc1)c1ccc(F)cc1)NCCCc1cccnc1	25.8% (inactive)
CC(=O)Nc1ccc(-c2cn(-c3cccc(C(=O)Nc4ccc(Cl)c(C(F)(F)F)c4)c3)nn2)cn1	-21.8% (active)
CCCS(=O)(=O)c1oc(-c2ccc(F)cc2)nc1S(=O)(=O)c1ccc(F)cc1	-30.9% (active)
O=C(Cn1nc(-c2ccccc2)ccc1=O)NN1C(=O)c2ccccc2C1=O	113% (inactive)
CC(=O)NCC1=C(C)C=C2C(=O)[C@](C)(O)C3(CC3)C(C)=C21	-62% (active)
CCN1CCN(Cc2ccc(C(=O)Nc3cccc(-c4cn(-c5ccc6oc(=O)ccc6c5)nn4)c3)cc2C(F)(F)F)CC1	-49.9% (active)
CCOP(=O)(OCC)O[C@H]1CCC(=O)[C@@H]2[C@H]1[C@H]1C[C@@H]3[C@@]4(C)CCCC(C)(C(=O)OC)[C@@H]4CC[C@@]23C=C1C(C)C (some centres not stated)	41.8% (inactive)
O=C1Nc2ccc(F)cc2/C1=C/c1cccc(OCc2ccccn2)c1	44.1% (inactive)
CC1=N/C(=C\c2ccc(N(C)C)cc2)C(=O)N1CCc1ccc(S(N)(=O)=O)cc1	87.1% (inactive)
O=C(Nc1ccc(I)cc1F)c1cc(-c2ccc(F)cc2F)ccc1O	-7.17% (active)
C/C(=N\NC(N)=S)c1ccc(Nc2nc(SC(C)C)nc(-c3ccccc3)c2C#N)cc1	85.1% (inactive)
COc1ccc2c(c1)N=C(C(=O)O)/C2=C/c1sc(Nc2ccc(O)cc2)nc1O	81.3% (inactive)
COc1cc(-c2nc3cc(Cl)c(Cl)cc3[nH]2)ccc1OCc1nnc(-c2ccc(Br)cc2)o1	4.56% (active)
Cc1ccc(NC(=O)c2ccc(-n3c(=O)[nH]c4ccccc4c3=O)cc2)cc1	122% (inactive)
CC(=C(c1ccc(OCCN2CCCCC2)cc1)c1ccc(OCCN2CCCCC2)cc1)c1ccccc1	-78.9% (active)
CCCCCc1ccc(S(=O)(=O)N(C(C)=O)c2cc(-c3csc(N(C)C(C)=O)n3)ccc2N2CCN(C)CC2)cc1	-34.1% (active)
COc1cc2c3c(n(CCCNC(C)C)c(=O)c2cc1OC)-c1nc2c(cc1C3=O)OCO2	-30.4% (active)
